Source: PubChem BioAssay (NCI)
Values joined by “and” are separate entries in the source; they are usually repeats but may differ in a detail not shown here. Identical values can stand only once. The panel holds about 79,000 compounds, 15% with a hit somewhere; the sample as a whole holds those more often. Cut-off read from the data, not from the text of the source: active = growth inhibition above about 70%; inactive = the rest.

Legend:
[1] = NCI Yeast Anticancer Drug Screen. Data for the rad50 strain (AID 155);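 note: 0% = growth of vehicle-only cultures of the same strain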; conditions: S. cerevisiae rad50 strain growth inhibition, hits give high values; at 50.0 µM unless noted
Outline: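 Vehicle-treated cultures provide the reference for the growth inhibition reported for compound-exposed, repair-deficient yeast.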

[2] = NCI Yeast Anticancer Drug Screen. Data for the mec2-1 strain (AID 157); conditions: S. cerevisiae mec2-1 strain, hits give high values; at 50.0 µM unless noted
Outline: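 Compounds were applied to mec2-1 yeast cells. Their growth was then compared with that of vehicle-treated cultures to give growth inhibition.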

[3] = NCI Yeast Anticancer Drug Screen. Data for the sgs1 mgt1 strain (AID 161);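 note: 0% = growth of cultures given vehicle only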; conditions: S. cerevisiae sgs1 mgt1 strain, hits give high values; at 50.0 µM unless noted
Outline: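 This yeast growth screen uses a strain with defined DNA-repair lesions; compound-treated growth is compared with vehicle-treated growth.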

[4] = NCI Yeast Anticancer Drug Screen. Data for the cln2 rad14 strain (AID 165);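 note: 0% = growth equal to vehicle treated cultures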; conditions: S. cerevisiae cln2 rad14 strain, hits give high values; at 50.0 µM unless noted
Outline: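 Strain: cln2 rad14 yeast, altered in cell cycle control and DNA damage repair. Read-out: growth inhibition vs vehicle.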

[5] = NCI Yeast Anticancer Drug Screen. Data for the bub3 strain (AID 167); conditions: S. cerevisiae bub3 mutant strain, hits give high values; at 50.0 µM unless noted
Outline: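 Mutant yeast screening strain plus compound; vehicle-treated cultures serve as the 0% inhibition reference.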

[6] = NCI Yeast Anticancer Drug Screen. Data for the mlh1 rad18 strain (AID 175); conditions: S. cerevisiae mlh1 rad18 strain growth inhibition, hits give high values; at 50.0 µM unless noted
Outline: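 A repair-deficient yeast strain is exposed to test compound, and growth is scored relative to vehicle-treated controls.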

Measured: growth inhibition

O=c1c2ccccc2oc2c(Cl)cc(Cl)cc12
inactive: [1] -0.95% | [2] -0.05% | [3] 9.35% | [4] -10.3% | [5] -6.5% | [6] 0.8%

[N-]=[N+]=CC(=O)C1OC12C1CC3CC(C1)CC2C3 (stereo unspecified)
inactive: [1] -9.2% | [2] -5.85% | [3] 2.45% | [4] -6.25% | [5] 5.2% | [6] 4.55%

Cc1[nH]c(=O)nc(N/N=C/c2ccc(Cl)cc2)c1C(=O)NC(C)(CO)CO
inactive: [1] -30.6% | [2] -14.6% | [3] -43.5% | [4] -10.4% | [5] 16.7% | [6] -3.45%

COc1cc(C(=O)N2CCOC23CCN(Cc2ccccc2)CC3)cc(OC)c1OC
inactive: [1] -1.5% | [2] -30.6% | [3] -7.8% | [4] 13.2% | [5] -6.9% | [6] 2.7%

O=C(O)/C=C/c1cc(Br)sc1Br
inactive: [1] -2.05% | [2] 7.35% | [3] 5% | [4] -11.3% | [5] -0.95% | [6] 19.5%

S=c1nc[nH]c2c1ncn2Cc1ccco1
inactive: [1] 5.85% | [2] -12.9% | [3] -11.3% | [4] 0.55% | [5] -46.2% | [6] 5%

CCOC(=O)c1ccc(NC(=S)NC(=O)C(C)Oc2ccccc2)cc1 (stereo unspecified)
inactive: [1] -10.9% | [2] 40% | [3] 44.8% | [4] -21.2% | [5] 37.8% | [6] 25.2%

CCN(CC)CC(=O)Nc1cc(Cl)ccc1OC
inactive: [1] -4% | [2] -19.8% | [3] -5.75% | [4] -35.3% | [5] 8.9% | [6] -6.25%

CS(=O)(=O)c1nc2[nH]cnc(=S)c2[nH]1
inactive: [1] 8% | [2] -8.2% | [3] -3.5% | [4] 10.9% | [5] 20.9% | [6] -7.1%

CN(C)c1ccccc1C(=O)N/N=C\c1ccc(-c2ccccc2)cc1
inactive: [1] 7.05% | [2] 4.95% | [3] 0.6% | [4] 12.3% | [5] 0.35% | [6] 19.6%

CCNC(=O)COc1ccc(Cl)c(C)c1
inactive: [1] -13.6% | [2] -31.9% | [3] -30.4% | [4] -33.8% | [5] -23.2% | [6] -29.7%

CCc1cc(C)cc(O)c1
inactive: [1] -42.9% and 38% | [2] -40% and 4.6% | [3] -65.2% and -1.55% | [4] 0.45% and 7.15% | [5] -56% and 27.4% | [6] -29.9% and 12%

O=C(Cl)C(=O)c1c[nH]c2ccccc12
inactive: [1] 6.2% | [2] -1.95% | [3] -3% | [4] 1.65% | [5] -33.6% | [6] -12.5%

O=C(O)CCC(CC(=O)O)C(=O)O (stereo unspecified)
inactive: [1] 19.1% | [2] 4.95% | [3] 16% | [4] 13.7% | [5] 23.9% | [6] 15.4%

CC(C)(C)C(=O)Oc1ccc([N+](=O)[O-])cc1
inactive: [1] 2.15% | [2] -0.35% | [3] -7.55% | [4] -30.4% | [5] -33.1% | [6] 10.2%

CC(C)COC(=O)c1ccccc1
inactive: [1] 35% | [2] 7.95% | [3] 20.1% | [4] -18.4% | [5] -9.6% | [6] 3.6%

O=[N+]([O-])/C=C/c1cn(CCCCCCCCCCCCn2cc(/C=C/[N+](=O)[O-])c3ccccc32)c2ccccc12
inactive: [1] -1.5% | [2] -24.6% | [3] -3.9% | [4] 6.45% | [5] -19.4% | [6] -13.6%

Cc1cn(C2CC(OP(=O)(O)OCC3OC(n4ccc(N)nc4=O)C(O)C3O)C(CO)O2)c(=O)[nH]c1=O (stereo unspecified)
inactive: [1] 7.55% | [2] 1.5% | [3] 8.15% | [4] 13.7% | [5] -23.6% | [6] -74.2%

CCC1(C=O)C(=O)NC(=O)N1C (stereo unspecified)
inactive: [1] 3.4% | [2] 1.05% | [3] 2% | [4] 6.25% | [5] 1.7% | [6] 6.45%

FC(F)(F)COP1(OCC(F)(F)F)=NP(OCC(F)(F)F)(OCC(F)(F)F)=NP(OCC(F)(F)F)(OCC(F)(F)F)=N1
inactive: [1] -1.2% | [2] 14.3% | [3] -5.15% | [4] -4.55% | [5] -3.45% | [6] 6.8%

O=c1[nH]cnc2c1ccc1[nH]ncc12
inactive: [1] 9.45% | [2] 0.2% | [3] -3.35% | [4] -42.2% | [5] -1.05% | [6] 5.4%

CCCCCCCCCCCCCCCOc1ccc(OCCCCCCCCCCCC)cc1
inactive: [1] 37.8% | [2] -6.3% | [3] 16.4% | [4] -33% | [5] 4.25% | [6] 11.8%

Cc1c(C(=O)CC(=O)C(=O)Nc2ccc(Cl)c(Cl)c2)[n+](=O)c2ccccc2n1[O-]
inactive: [1] 12.6% | [2] 16.9% | [3] -16.1% | [4] 34.5% | [5] 19.4% | [6] 20.2%

COc1ccc(OC)c2[nH]c(=O)c(C)nc12
inactive: [1] 7.15% | [2] 1.85% | [3] 5.75% | [4] -4.85% | [5] 4.35% | [6] -4.3%

CC(C)NC(=O)OCc1c(COC(=O)NC(C)C)c2n(c1Br)CCC2
inactive: [1] 32.8% | [2] 26.1% | [3] -9.6% | [4] 16.9% | [5] 0.2% | [6] -51.4%

CN(N)c1nc(N)c(C#N)c(C#N)c1C#N
inactive: [1] -16.8% | [2] -22.5% | [3] -4.9% | [4] 11.7% | [5] -2.65% | [6] 3.9%

O=c1ccc2ccccc2cc1
inactive: [1] 14.3% | [2] -18.6% | [3] 20.8% | [4] -39.9% | [5] 8.15% | [6] 8.4%

Cc1cc(N)ccc1-c1cc(C)c(N)c(C)c1C
inactive: [1] -39.4% | [2] -21.9% | [3] -7.8% | [4] 13.2% | [5] -18.7% | [6] -15.1%

COC(=O)C1=C2C3(O)CC4CC5C3CCC(C)N5C24C2CCCC(OC)C2C1OC(=O)c1ccccc1 (stereo unspecified)
inactive: [1] -2.1% | [2] -27.1% | [3] 17.9% | [4] 8.9% | [5] 0.7% | [6] 24.1%

CN(C)N1C(=O)S/C(=C\c2ccc([N+](=O)[O-])cc2)C1=O
inactive: [1] -24.4% | [2] -14.3% | [3] 1.15% | [4] 6.3% | [5] -4.1% | [6] -16.2%

FC1=C(F)C2(F)C3CCC(O3)C2(F)C(Br)=C1F (stereo unspecified)
inactive: [1] -9.6% | [2] -3.3% | [3] 3.2% | [4] -1.35% | [5] -6.15% | [6] 4.5%

O=C1c2ccccc2C(=O)N1c1ccc(OCCN2CCCCC2)cc1
inactive: [1] 11.8% | [2] -1.7% | [3] 7.45% | [4] 37.5% | [5] -2.05% | [6] 18.4%

Cn1c2ccccc2c2c3c(ccc21)C(=O)N(c1ccccc1)C3=O
inactive: [1] 11.7% | [2] -4.7% | [3] 12.9% | [4] -3.5% | [5] 12.4% | [6] 2.95%

CC1=C(C(=O)CC(=O)C(=O)Nc2ccc(Cl)cc2C)Sc2ccccc2N1
inactive: [1] -4.7% | [2] 3.25% | [3] -26.6% | [4] 9.35% | [5] 6.7% | [6] -22.6%

O=C(/C(Cl)=N/O)c1ccc(O)c(O)c1
inactive: [1] 30.3% | [2] 14.8% | [3] 18.2% | [4] 24.6% | [5] 47.2% | [6] 19.9%

O=C1N=C2Sc3ccc4ccccc4c3N2C1=O
inactive: [1] 21.2% | [2] 2.55% | [3] 24.1% | [4] 20.4% | [5] 5.5% | [6] 11.2%

CCCCCCCOC(=O)CO
inactive: [1] 22.4% | [2] 6.65% | [3] 16.2% | [4] 16.9% | [5] 1.95% | [6] 19.4%

CCOC(=O)/C(C#N)=C/c1ccccc1Cl
inactive: [1] 12.1% | [2] -6.3% | [3] -30.6% | [4] 16.1% | [5] -20.1% | [6] 6.35%

OCCc1ccc2ccccc2n1
inactive: [1] 6.05% | [2] 14.2% | [3] 10.7% | [4] 6.2% | [5] -0.8% | [6] 3.5%

CCOC(=O)CSCC(=O)OCC
inactive: [1] 3.6% | [2] -9% | [3] -17.2% | [4] 8.45% | [5] -9.4% | [6] -4.65%

CC(CC(=O)O)(CC(=O)O)C(=O)O
inactive: [1] 16.1% | [2] -17.9% | [3] -28.9% | [4] 12.6% | [5] -29.4% | [6] -22.9%
